# From PubChem BioAssay (NCATS)
# Results filed as inconclusive are left out. Values without a mark were called inactive. Calls of active or inactive are those of the source. The call rests on the fitted dose curve; in most records, active means well fitted cell-killing curve with a large enough effect; inconclusive means small, poorly fitted or top-dose-only effect, or effect the other way; inactive means flat fitted curve, though single readings scatter.
# Test system: JEG-3
# Assay: Primary qHTS to identify gynecologic anti-cancer compounds using libraries of approved drugs and bioactive compounds (AID 1345084); further: nearly all actives have a fitted effect of over 55% in size
# Conditions: Gynecologic cancer cell panel viability, ATPlite luminescence, 48 h; series mostly up to 57.5 µM; activity change, negative = cytotoxicity: at the top concentration
# Procedure, shortened: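 Luminescence from the ATPlite ATP-monitoring reagent indicates viable cell number; lower signal means cytotoxicity. Cells received compound 16 h after seeding and were exposed for 48 h across five concentrations.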
# On the % scale 0 is the no-effect control and ±100 the full control effect; potency means the concentration at half of the fitted maximal effect.
Compound,Potency,"activity change, negative = cytotoxicity"
CCC(CC)C(c1ccc(Nc2nc3ccccc3s2)cc1)n1cncn1 (stereo not drawn),31.6 µM (active),
C=C[C@@]1(C)CCC2C(=CCC3[C@]2(C)CCC[C@@]3(C)C(=O)O)C1 (stereo partly drawn),,-19.4%
COc1ccc(C[C@H]2COC(=O)[C@@H]2Cc2ccc(O[C@@H]3O[C@H](CO)[C@@H](O)[C@H](O)[C@H]3O)c(OC)c2)cc1OC,,2.11% [at 25.3 µM]
CN(C)C(=O)NC1(c2ccccc2)CCN(CCC[C@]2(c3ccc(Cl)c(Cl)c3)CCCN(C(=O)c3ccccc3)C2)CC1,,3.44%
CN(C)c1cccc(Oc2cnc(Nc3cccc(O)c3)nc2)c1,,-9.79%
FC(F)(F)c1ccccc1-c1cc(C(F)(F)F)c2nc(C3=NOC4(CCCCC4)C3)[nH]c2c1,,-8.5%
Nc1ncnc2c1nc(Cl)n2C1OC2COP(=O)(O)OC2C1O (stereo not drawn),15.8 µM (active),
O=C(C1CCCCC1)N(CCN1CCN(c2ccccc2O)CC1)c1ccccn1,,-0.169%
CC(=O)O[C@@]12CO[C@@H]1C[C@H](O)[C@@]1(C)C(=O)[C@H](O)C3=C(C)[C@@H](OC(=O)[C@H](O)[C@@H](NC(=O)OC(C)(C)C)c4ccccc4)C[C@@](O)([C@@H](OC(=O)c4ccccc4)C12)C3(C)C (stereo partly drawn),,-4.59% [at 25.3 µM]
Cc1[nH]c(/C=C2\C(=O)Nc3cc(-c4ccccc4)ccc32)c(C)c1CCC(=O)O,,0.572%
Cc1ccc(O)cc1Nc1ccnc(Nc2cccc(C(N)=O)c2)n1,,-27%
NCC1CCN(c2nccc(-c3ccc4ccccc4c3)n2)CC1,,-20.8%
O=C(Nc1nc2cc(C(F)(F)F)cc(NC3CC3)n2n1)c1cccnc1,10 µM (active),
